Assay results: PubChem BioAssay AID504652 (National Center for Advancing Translational Sciences (NCATS), 2011)
Hit rate of the full screen: of about 360,000 compounds, about 11,000 (3.1%) were called active. This excerpt belongs to a sample that is enriched for actives. A number with no mark means an inactive call. Rule as the data show it: active = activity change below about -30%; inactive = the rest.

Each molecule was assayed against D(1A) dopamine receptor (Homo sapiens) (UniProt P21728) (assay: Antagonist of Human D 1 Dopamine Receptor: qHTS). Conditions: HEK293 TREx D1 cells, calcium flux, dopamine EC80; at 10 µM; active compounds read low.
D(1A) dopamine receptor (Homo sapiens), sequence (P21728 whole entry, looked up): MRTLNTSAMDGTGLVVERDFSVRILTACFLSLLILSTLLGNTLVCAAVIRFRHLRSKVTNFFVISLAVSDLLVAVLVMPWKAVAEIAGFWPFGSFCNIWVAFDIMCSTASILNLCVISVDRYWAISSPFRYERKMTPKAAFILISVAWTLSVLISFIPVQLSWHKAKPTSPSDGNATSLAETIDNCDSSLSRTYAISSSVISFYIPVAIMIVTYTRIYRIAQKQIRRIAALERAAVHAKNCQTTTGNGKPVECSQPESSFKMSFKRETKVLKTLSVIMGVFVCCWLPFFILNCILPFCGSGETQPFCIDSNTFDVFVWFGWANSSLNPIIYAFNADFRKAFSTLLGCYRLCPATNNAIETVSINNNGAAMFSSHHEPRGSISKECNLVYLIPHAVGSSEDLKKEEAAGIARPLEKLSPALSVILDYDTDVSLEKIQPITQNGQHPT
Procedure, shortened: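 Kinetic fluorescence of a calcium dye serves as the read-out. D1-expressing Hek293 Trex cells, induced overnight at 30 C, are exposed to compound for 180 s before an EC80 dopamine addition, then read 180 s further.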
% is scaled to controls: 0 for no effect and ±100 for the full control effect.

| Compound | activity change, negative = inhibition |
| --- | --- |
| CCCNC(=O)C1CCC(Cn2c(=O)c3sccc3n(Cc3ccccc3F)c2=O)CC1 (configuration not stated) | -11.6% |
| CN(Cc1ccccc1)C(=O)c1cn(C)c2ccc(S(=O)(=O)N(C)C3CCCCC3)cc2c1=O | -6.93% |
| COc1ccc(OC)c(NC(=O)Cn2c(=O)n(Cc3ccccc3)c(=O)c3ccccc32)c1 | -5.43% |
| CCOC(=O)C1CCC(CN(Cc2ccc(OC)cc2)S(=O)(=O)c2ccc(F)c(C(=O)Nc3cc(C)ccc3C)c2)CC1 (configuration not stated) | 15.6% |
| Cc1ccc(CNC(=O)c2c(O)nc3c(C)cccn3c2=O)cc1 | 16.2% |
| COCCn1c(=O)[nH]c(=O)c2cc(C(=O)c3cc(OC)ccc3O)cnc21 | 12.3% |
| COc1cccc(C(=O)NCCS(=O)(=O)NCC2CCCO2)c1 (configuration not stated) | 28.7% |
| COc1ccccc1CNc1nc2ccc(Cl)cc2n2cnnc12 | 31.1% |
| Cc1oc(C)c(C(=O)NCCCC(=O)O)c1C(=O)NCCCC(=O)O | 1.94% |
| CCn1cc(CN2CCC(C(=O)Nc3cccc(-c4cccc(Cl)c4)c3)CC2)cn1 | -38.6% (active) |
| CCOc1ccc(NC(=O)c2cnn(-c3ccccc3)c2-n2cccc2)cc1 | -0.471% |
| CCCCOC(=O)c1[nH]c(C)c(C(=O)OC)c1C | -0.924% |
| COc1nc(Oc2ccc(=O)n(C)n2)nc(N(C)C)n1 | -8.41% |
| NC(=O)CC[C@@H]1NC(=O)[C@H](CO)NC(=O)c2cc([N+](=O)[O-])cc(I)c2NCC[C@@H](C(N)=O)NC1=O | -14% |
| Cc1cc(-c2ccc(S(=O)(=O)N3CCN(c4cccc(C(F)(F)F)c4)CC3)s2)on1 | -24.5% |
| CC1CN(CCCOc2ccccc2-c2ccccc2)CC(C)O1 (configuration not stated) | 13.9% |
| O=C(O)CCCc1ccccc1 | -31.7% (active) |
| N#Cc1nc(Nc2cccc(Cl)c2)nc(NC2CCCC2)n1 | -6.69% |
| CCn1cc2nc(SCc3cccc(F)c3)n(CCc3ccccc3)c(=O)c2n1 | 11.7% |
| CCOc1ccc(CNC(=O)c2ccc3c(c2)nnn3C2CCCC2)cc1 | -28.9% |
| O=C(NCCCN1CCN(c2cccc(Cl)c2)CC1)c1nnc(Cc2ccc(F)cc2Cl)o1 | -33.5% (active) |
| CN(C)CCCN(C(=O)c1ccc(S(=O)(=O)N2CCCc3ccccc32)cc1)c1nc2ccc(F)cc2s1 | -31.4% (active) |
| O=C(/C=C/c1ccccc1)Nc1cc(-c2nc3cc(Cl)ccc3o2)ccc1Cl | -9.92% |

| Compound | activity change, negative = inhibition |
| --- | --- |
| CC(=O)c1sc(NC(=O)CCN2C(=O)C3CC=CCC3C2=O)nc1-c1ccccc1 (configuration not stated) | 2.17% |
| CN(C)[C@@H]1C(=O)C(C(N)=O)=C(O)[C@@]2(O)C(=O)C3=C(O)c4c(O)ccc(Cl)c4[C@@H](O)[C@H]3C[C@@H]12 | -42.8% (active) |
| O=C(COc1ccccc1)N1CCN=C1SCc1cccc(F)c1 | -31.4% (active) |
| Cc1ccc(CNC(=O)CCNS(=O)(=O)c2ccc3c(c2)oc(=O)n3C)cc1 | -2.95% |
| COc1ccc(CNC(=O)Cn2nnc(-c3ccc(S(C)(=O)=O)cc3)n2)cc1 | 15.1% |
| CN(CC(=O)Nc1cccc(C(F)(F)F)c1)S(=O)(=O)c1cccs1 | -18.7% |
| Cc1cc2c(s1)c1cnn(Cc3c(F)cccc3Cl)c(=O)c1n2C | 15.1% |
| COc1cccc(NC(=O)Cn2c(=O)cc(C)c3c(C)nn(-c4cccc(F)c4)c32)c1 | 11.7% |
| COc1cccc(NC(=O)N2CCN(C(=O)c3nsc4ccccc34)CC2)c1 | -44.8% (active) |
| Cc1ccc(-c2cnc(C3CC3)o2)cc1S(=O)(=O)Nc1cccc(C)c1C | 9.76% |
| CCc1ccc(S(=O)(=O)c2nnn3c2nc(N2CCN(CC)CC2)c2sccc23)cc1 | 8.88% |
| CCOC(=O)c1ccc(NC2=CC(c3ccc(OCC)cc3)N(c3ccc(C(=O)OCC)cc3)C2=O)cc1 (configuration not stated) | -6.51% |
| O=C(Cc1c[nH]c2ccccc12)OCCOC(=O)Cc1c[nH]c2ccccc12 | -32.2% (active) |
| CCOc1ccccc1C(=O)Nc1ccc2c(c1)N(C)C(=O)c1ccccc1S2 | -16.7% |
| Cc1ccc(Cl)cc1NC(=O)CSc1nc2ccccc2nc1Cc1ccccc1 | 3.51% |
| COc1ccc(CCNC(=O)c2ccccc2-c2ccccc2C(=O)O)cc1OC | 0.57% |
| CC1CCN(c2ccc(C(=O)NCc3ccc4c(c3)OCO4)cc2[N+](=O)[O-])CC1 | -7.43% |
| O=C(Nc1ccc2oc(-c3ccc(O)c(Br)c3)nc2c1)c1cc2ccccc2o1 | -6.68% |
| CCOC(=O)CSc1nnc(CNc2nc(-c3ccccc3)cs2)n1C | -37.1% (active) |
| CC(C)OCCCNc1ncnc2c1[nH]c1ccc(F)cc12 | -48.9% (active) |
| Cc1ccc2nc(SCC(=O)NC3CCCC3)[nH]c2c1 | 1.64% |
| COc1ccc(-c2cc(-c3ccc(F)cc3)nc3c2COc2ccccc2-3)cc1 | 10.1% |
| CC(NC(=S)Nc1ccccc1)C1COc2ccccc2O1 (configuration not stated) | -14.2% |

| Compound | activity change, negative = inhibition |
| --- | --- |
| OCCNCc1cccc(OCc2ccccc2Cl)c1 | 0.511% |
| CN1CCC(OC(=O)COc2ccc(Cl)cc2Cl)CC1 | -9.08% |
| NS(=O)(=O)c1ccc(CCNc2nc(C(F)(F)F)nc3ccccc23)cc1 | -36% (active) |
| COc1cccc(N2CCN(C(=O)CCCCCn3c(=O)[nH]c4ccccc4c3=O)CC2)c1 | -11.8% |
| COc1ccccc1NC(=O)Nc1nc(CC(=O)Nc2ccccc2F)cs1 | 2.24% |
| COc1ccc(OCC(=O)Nc2nnc(-c3ccco3)s2)cc1 | -88.7% (active) |
| CC1=Nc2cc(C(=O)N3CCC(C)CC3)ccc2Sc2ccc(Cl)cc21 | 5.84% |
| COc1ccc(NC(=O)CCC(=O)Nc2nnc(C3CCCCC3)s2)cc1 | 5.47% |
| COc1ccc(O)c(C(=O)c2cnc3onc(C(C)C)c3c2)c1 | -33.3% (active) |
| CCN1CCCC1CNC(=O)Cn1cnc2ccc(S(=O)(=O)N3CCC(C)CC3)cc2c1=O (configuration not stated) | -45% (active) |
| CC1CCN(S(=O)(=O)c2ccc3ncn(CC(=O)N(C)C4CCCCC4)c(=O)c3c2)CC1 | -7.06% |
| N#Cc1nc(/C=C/c2ccc(F)cc2)oc1NC1CCCCC1 | -1.82% |
| N#Cc1nc(Nc2cc(F)cc(Cl)c2)nc(NC2CCCC2)n1 | -27% |
| O=C(Nc1cc(C(F)(F)F)ccc1Cl)c1cc2nc(-c3ccc4c(c3)OCO4)cc(C(F)(F)F)n2n1 | 12.4% |
| O=C1/C(=C/c2ccc(F)cc2)SC(=S)N1CCCC(=O)N1CCCCC1CCO (configuration not stated) | -30.8% (active) |
| COc1cccc(CN(C)CC(=O)NCc2ccccc2Cl)c1OC | -23.2% |
| CCCOc1ccc(C2c3c(-c4ccccc4O)n[nH]c3C(=O)N2Cc2cccnc2)cc1 (configuration not stated) | 27.7% |
| Cc1nnc(SCc2cc(=O)c3cc(F)ccc3[nH]2)n1C | -67.4% (active) |
| N#Cc1c(NC(=O)C2CCCO2)sc2c1CCCCC2 (configuration not stated) | -19.1% |
| COc1ccc([C@H]2CC(=O)C=C(c3ccc(OC(F)(F)F)cc3)C2)cc1OC | -5.99% |
| CN1CCN(CCNC(=O)Nc2ccc([N+](=O)[O-])cc2)CC1 | -6.04% |
| CCc1ccc(CNCc2c(C(=O)O)n(Cc3ccc(F)cc3Cl)c3cc(OC)ccc23)cc1 | 6.05% |
| O=C(COC(=O)c1cccc(Cl)c1)Nc1ccc2[nH]c(=O)[nH]c2c1 | 2.99% |

| Compound | activity change, negative = inhibition |
| --- | --- |
| O=C(CN1C(=O)CCn2nc(-c3ccccc3)cc21)NCc1ccccc1 | -7.67% |
| COc1ccc(OCC(=O)NCCS(=O)(=O)N2CCN(c3ccc(F)cc3)CC2)cc1 | -3.53% |
| COc1ccc(C)cc1-n1c(-c2ccc(C)cc2)cc2c1CC(C)(C)CC2=O | 12.6% |
| Cc1ccc(SCC(=O)Nc2ccc3oc(-c4ccccc4F)nc3c2)cc1 | -5.46% |
| Cc1ccc(Cn2c(=O)n(-c3ccc(C)cc3)c(=O)c3c2c2cc(C)ccc2n3C)cc1 | -3.86% |
| OCCC1CN(Cc2ccc(Oc3ncccn3)cc2)CCN1CCc1ccccc1 (configuration not stated) | -6.31% |
| CCCNc1ncnc2c1c(-c1ccccc1)cn2-c1ccc(OCC)cc1 | 36.7% |
| CCC1=Nc2cc(C(=O)NCCCN3CCOCC3)ccc2Sc2ccc(Br)cc21 | 11% |
| CN(c1ccc(C(=O)N2CCc3ccccc3C2)cc1)S(C)(=O)=O | 1.19% |
| O=C(COc1ccc(Cl)cc1)Nc1ccccc1OCc1cc(=O)n2ccccc2n1 | 0.395% |
| COc1ccc(C(CCN(Cc2ccc(OC)c(OC)c2)C(=O)CCl)c2ccccc2)cc1 (configuration not stated) | 0.248% |
| Cc1ccc(S(=O)(=O)CCC(=O)Nc2nnc(CC(C)C)s2)cc1 | 6.37% |
| CC1CCC(N2CC(=O)N(CCC3=CCCCC3)C(c3ccc(F)cc3)C2=O)CC1 (configuration not stated) | -13.9% |
| O=C(Nc1cccc2cccnc12)C(F)(F)F | 5.04% |
| COc1ccc(CCNC(=O)CN2CCC(n3nnc4cc(F)ccc43)CC2)cc1OC | -3.98% |
| COCCNC(=O)c1ccc(N2CCC3(CC2)OCCO3)c([N+](=O)[O-])c1 | -74.3% (active) |
| Cc1ccc(C2c3[nH]c4ccccc4c3CCN2C(=O)c2cccc(C)c2)cc1 (configuration not stated) | -0.549% |
| O=C(CN1CCCCC1)Nc1ccccc1C(=O)NC1CC1 | 6.93% |
| O=S(=O)(c1ccc(SCc2ccccc2)nc1)N1CCCCCC1 | 0.949% |
| Cn1c(=O)c2c(nc(SCC(=O)Nc3ccc(F)cc3)n2Cc2ccc(Cl)cc2)n(C)c1=O | -3.1% |
| O=C(Nc1ccncc1)c1ccccc1[N+](=O)[O-] | -0.321% |
| Cc1nc(N2CCOCC2)sc1C(=O)NN | 7.42% |
| O=[N+]([O-])c1ccccc1OCCCCN1CCCCC1 | -54.3% (active) |
